{"source": "ChEMBL document CHEMBL1201862", "about": "“PubChem BioAssay data set” (2004)", "note": "Out of some 1,300 compounds screened, about 1,000 (77%) were called active. Inconclusive results (about 7%) are left out. The rule behind the calls is not given here. The set was probably picked from earlier hits. These entries were drawn from the full list."}
{"test_system": "Giardia", "test": "qHTS of small molecules that selectively kill Giardia lamblia: Hit Validation. [Related pubchem assays (depositor defined):AID540272]", "type": "functional", "settings": "read-out: Potency"}
{"smiles": "CCCc1nnc(NC(=O)C2C(=O)c3cccc4c3N(CC4)C2=O)s1", "note": "(stereo unspecified)", "AC50": "16.3 µM (active)"}
